Measured values as given in PubChem BioAssay (NCATS).
Results filed as inconclusive are left out. The source made the active and inactive calls. Calls follow the shape of the dose curve; as a rule, active = well fitted inhibition curve with a large enough effect; inconclusive = small, poorly fitted or top-dose-only effect; inactive = flat fitted curve, though single readings scatter.

Biological target: Tyrosyl-DNA phosphodiesterase 1 (Homo sapiens) (UniProt Q9NUW8)
Assay: Confirmation Assay for Inhibitors of Tyrosyl-DNA Phosphodiesterase (TDP1) (AID 489007); also: nearly all actives have a fitted effect of over 40% in size
Conditions: recombinant human TDP1 enzymatic activity, dose-response
In short: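 AlphaScreen read-out: streptavidin donor and anti-FITC acceptor beads (10 ug/ml) bind intact substrate, so Tdp1 removal of tyrosine-FITC lowers signal. Enzyme 1 nM, substrate 15 nM, 5 min reaction at room temperature after 15 min compound preincubation.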
Potency is read from the fitted curve at half-maximal effect.

Tyrosyl-DNA phosphodiesterase 1 (Homo sapiens), sequence (Q9NUW8 whole entry, looked up): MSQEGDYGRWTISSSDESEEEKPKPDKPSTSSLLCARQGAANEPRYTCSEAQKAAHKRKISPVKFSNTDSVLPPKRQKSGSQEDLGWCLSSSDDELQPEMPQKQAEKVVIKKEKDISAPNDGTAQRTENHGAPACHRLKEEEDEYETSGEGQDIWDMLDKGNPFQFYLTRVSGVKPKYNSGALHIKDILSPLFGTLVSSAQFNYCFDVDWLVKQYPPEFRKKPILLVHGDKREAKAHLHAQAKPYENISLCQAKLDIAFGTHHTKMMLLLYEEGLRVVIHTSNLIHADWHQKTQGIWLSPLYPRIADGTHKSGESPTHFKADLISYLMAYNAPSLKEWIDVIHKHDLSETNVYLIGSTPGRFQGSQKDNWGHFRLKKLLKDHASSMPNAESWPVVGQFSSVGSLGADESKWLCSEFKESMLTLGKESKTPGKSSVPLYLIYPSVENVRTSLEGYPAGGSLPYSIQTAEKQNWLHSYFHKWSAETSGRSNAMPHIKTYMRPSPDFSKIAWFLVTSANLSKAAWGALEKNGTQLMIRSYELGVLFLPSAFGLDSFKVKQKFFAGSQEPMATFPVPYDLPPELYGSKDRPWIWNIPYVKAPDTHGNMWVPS

| SMILES | Potency |
| --- | --- |
| O=c1oc2c(O)c(O)cc3c(=O)oc4c(O)c(O)cc1c4c23 | 0.004 µM (active) |
| COc1ccc(C(=O)CC(=O)c2ccc(C(C)(C)C)cc2)cc1 | 25.1 µM (active) |
